Here are results for 40 sequences from the OligoGym collection.
Further: reference of the scale not given here.

The target in the first experiment is EPDR1. Briefly: pooled miR-30 sensor sort-seq; sequence = guide strand. To be noted: shRNA.
Sequence TATTCAAATAATCTCTTGCAGG registered a sensor-assay potency score (higher = more potent) of -0.781.
TATCACACTGTAGTTTATGGTA registered a sensor-assay potency score (higher = more potent) of -0.596.
The same measure, in the same setting: to TCAATCTGAAACATCACTCCAT belongs 1.13; to TAGCATTCACATCTTGACTAGT, 0.0481.
On the same count and under the same terms, next, TACGAGGGAACTCTAGTCCTGG: -0.607; TAGGATCTAGCTGACTTTCTGT: 0.667.
The sequence TCTAGCTGACTTTCTGTCCGAC showed a sensor-assay potency score (higher = more potent) of -0.0561.
The same measure, in the same setting: next, TAGAGGAATAATTACTTCCTAT: -0.811; TAGGATTCTCTAAACTGCCTTG: -0.223.

Another experiment deals with EPGN. The experiment is described as above. To be noted: shRNA.
In turn, TAATAGTAATCCAACACCAATC displayed a sensor-assay potency score (higher = more potent) of -1.34.
TTGGAGGTGTTACAGTCACGGC registered a sensor-assay potency score (higher = more potent) of -1.5.
For the sequence TTTCTCTAGCTCATGGTGGAAT, the sensor-assay potency score (higher = more potent) was -1.09.
As to AACCACTTAATAGTAATCCAAC, the sensor-assay potency score (higher = more potent) is -1.22.
For the sequence TATGTTGTCAGCTTGCTGGGCT, the sensor-assay potency score (higher = more potent) is 0.572.
For TGCAGTAACTGTTATGATCTTC, the sensor-assay potency score (higher = more potent) is -0.113.
The same measure, in the same setting: next, TAACCAGTAAAACACCTGCAGA: -1.05; TTCTATGTTGTCAGCTTGCTGG: -0.845; ATAACCAGTAAAACACCTGCAG: -0.113.
Take TTTCATAAGAATCCACAGCATA: the sensor-assay potency score (higher = more potent) is -0.859.
Same read-out and setting: next, TTGAATAAAAGATAGACTGATA: -0.413; TAAGAATCCACAGCATATGAAG: -1.16.

The target of another experiment is EPHA6. The description is as above. The note with it: shRNA.
For the sequence TGTATCAAGCAACACAACTTGG, the sensor-assay potency score (higher = more potent) was -0.401.
On to TTCAGCTCGGAAATAACCCTTT, for which the sensor-assay potency score (higher = more potent) is -0.23.
ATTTCTTGTAGAAAACACGGAC yielded a sensor-assay potency score (higher = more potent) of -0.586.
On the same count and under the same terms, next, TTACAGATTACACTGTATGTGA: 0.175.
In the case of TTTTCTGAGCTGCATCACGGGA, the sensor-assay potency score (higher = more potent) is -0.977.
The sequence TTCCATTACATTACATACCTGG had a sensor-assay potency score (higher = more potent) of 0.0947.
Consider TACAGTTGTTGTATCAAGCAAC, for which the sensor-assay potency score (higher = more potent) turned out to be 0.0165.
On the same count and under the same terms, to TTTCTGACTGTAGCCACTGTAT belongs -1.06; to TTGGCTTGAATTTAATTCCGTG, 0.00331; to TTTCTTACAGATTACACTGTAT, -0.425.
With TATCAAGCAACACAACTTGGTT, the sensor-assay potency score (higher = more potent) is -0.642.

A further experiment addresses EPHA8. The description is as above. To be noted: shRNA.
Sequence TCCAGAGTCACTGATGTCCCAT showed a sensor-assay potency score (higher = more potent) of -0.773.
For TACATCTTGGGTGTGTCCCGCT, the sensor-assay potency score (higher = more potent) was -0.241.
ATTTTCTCGATGTGGATCCTAG showed a sensor-assay potency score (higher = more potent) of -0.272.
Still for that read-out and setting: to TCTGATAGTGCATCTTCTCCTC belongs 0.0792.
The sequence TCATACTCCAGGATGATGCCGT registered a sensor-assay potency score (higher = more potent) of 0.44.
Still for that read-out and setting: next, TGCATCTTCTCCTCGTCCGAGT: -1.08; TAGCTGAGGTCACAGTGGCAGG: -1.64.
Sequence TTGCTGTCAACCAGGACGTTGC registered a sensor-assay potency score (higher = more potent) of -1.32.
